High-throughput results (PubChem)
An excerpt weighted towards active compounds, which were near 9.3% of everything screened.
NPC1 promoter act – activators of NPC1 promoter; Huh7 NPC1 promoter luciferase reporter, 24 h; Potency, µM (titrated, usually from 9.22 µM), actives largely listed as activators; 320,000 tested, 2.4% active; AID 485313; further: nearly all actives have a fitted effect of over 60% in size
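Luciferase expression driven by the NPC1 promoter was measured in stably transfected Huh7 cells after a 24 h compound incubation, using a luciferase reagent and a luminescence read.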
ELG1 repair inh – inhibitors of ELG1-dependent DNA repair in HEK293T cells. 330,000 tested, 2.3% active. Potency, µM (titrated, usually from 46.1 µM), most hits filed as inhibitors. HEK293T ELG1-luciferase reporter, luminescence, 16 h; DNA damage induced by 5-fluorouridine; further: nearly all actives have a fitted effect of over 55% in size
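Overnight (16 hr) co-exposure of 2,000 cells/well to 5-fluorouridine and compound at 37 °C preceded detection. Luciferase was quantified via ONE-Glo luminescence; loss of signal denotes inhibition.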
ELG1 genotoxic – genotoxicity induction in ELG1-luciferase HEK293T cells; 330,000 tested, 1.3% active; Potency, µM (series often up to 46 µM), most hits filed as activators; HEK293T ELG1-luciferase reporter, luminescence, 16 h; AID 504466; further: nearly all actives have a fitted effect of over 60% in size
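Luminescence read-out: rising ELG1-luciferase signal, reflecting elevated ELG1 protein under genetic stress, flags genotoxic compounds. Cells were treated for 16 hr at 37 °C before ONE-Glo detection.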
FLuc modulator – firefly luciferase modulation, counter-screen for miR-21 project; Potency, µM (series often up to 57.5 µM), hits mostly inhibitors; purified FLuc, Km substrates, luminescence inhibition; 360,000 tested, 6.9% active; P08659; further: nearly all actives have a fitted effect of over 55% in size
Target sequence (P08659 whole entry, looked up): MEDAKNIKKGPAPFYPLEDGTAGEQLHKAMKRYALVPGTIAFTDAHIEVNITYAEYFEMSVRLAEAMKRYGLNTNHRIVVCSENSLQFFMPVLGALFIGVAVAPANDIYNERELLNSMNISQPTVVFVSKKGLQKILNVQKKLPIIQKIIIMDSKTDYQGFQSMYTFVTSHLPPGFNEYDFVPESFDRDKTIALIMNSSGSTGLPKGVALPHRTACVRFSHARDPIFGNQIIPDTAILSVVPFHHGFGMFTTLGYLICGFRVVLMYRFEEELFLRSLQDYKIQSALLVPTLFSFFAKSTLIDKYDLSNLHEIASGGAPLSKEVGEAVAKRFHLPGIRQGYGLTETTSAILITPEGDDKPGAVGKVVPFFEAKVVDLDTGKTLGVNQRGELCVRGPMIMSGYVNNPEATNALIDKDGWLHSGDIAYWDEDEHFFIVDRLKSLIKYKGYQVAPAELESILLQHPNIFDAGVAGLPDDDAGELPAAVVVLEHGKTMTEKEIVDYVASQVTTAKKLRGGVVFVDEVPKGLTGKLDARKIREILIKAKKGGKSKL
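Purified P. pyralis luciferase, 10 nM final, with Km-level 10 uM D-luciferin and 10 uM ATP in 50 mM Tris acetate pH 7.5, 10 mM Mg acetate, 0.01% Tween-20, 0.05% BSA; 6-point qHTS titration about 60 µM downward; luminescence read.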
SMN2 splice up – enhancers of SMN2 splice variant expression; HEK293 SMN2-luciferase splicing reporter, luminescence, 30-36 h; Potency, µM (titrated, usually from 46.1 µM), usual class: activators; 210,000 tested, 2.8% active; further: nearly all actives have a fitted effect of over 55% in size
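HEK293 cells carry an SMN2 […]–luciferase reporter in which exon 7 inclusion puts luciferase in frame. Cells were plated 10-12 h before compound addition, then incubated 30-36 h at 37C. ONE-Glo luminescence was read; sodium butyrate at 4.5 mM final served as control.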
Rab9 prom act – Rab9 promoter activation | Huh7 Rab9 promoter-luciferase reporter, luminescence, 24 h | Potency, µM (doses to about 9.22 µM), actives largely listed as activators | 320,000 tested, 2.8% active | AID 485297; further: nearly all actives have a fitted effect of over 60% in size
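Cell-based reporter: Huh7 stable for Rab9 promoter-driven luciferase, plated in reduced-serum medium with 10% FBS at 1500 cells/well, compound-treated 24 h at 37 °C, luminescence read after 10 min reagent.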
Numbers stand for hits; [ ] = another dose, or the depositor's remark. The call rests on the fitted dose curve; in most records, active means well fitted curve in the direction sought with a large enough effect; inconclusive means small, poorly fitted or top-dose-only effect, or another doubt; inactive means no such curve, though single readings can be large; an effect the other way counts as inactive or inconclusive.

For CN(C)C(=O)CSc1nnc(-c2cc(-c3cccs3)nc3ccccc23)o1 the results were NPC1 promoter act inactive, ELG1 repair inh 12µM, ELG1 genotoxic inactive, FLuc modulator inactive, SMN2 splice up inactive and Rab9 prom act inactive.
For Cn1cc(C=O)c2ccccc21 the results were NPC1 promoter act inactive, ELG1 repair inh inactive, ELG1 genotoxic inactive, FLuc modulator inactive and Rab9 prom act inactive.
`CC(C)CC(NC(=O)C1CCC(C)CC1)C(=O)Nc1ccccc1F` (centres undefined) gave NPC1 promoter act inactive, ELG1 repair inh inactive, ELG1 genotoxic inactive, FLuc modulator inactive and Rab9 prom act inactive.
For CCC(NS(=O)(=O)c1c(C)[nH]c(=O)[nH]c1=O)C12CC3CC(CC(C3)C1)C2 (centres undefined) the results were NPC1 promoter act inactive, ELG1 repair inh inactive, ELG1 genotoxic inactive, FLuc modulator inactive, SMN2 splice up inactive and Rab9 prom act inactive.
`Nc1cccc(-c2cn3cc(C(F)(F)F)cc(Cl)c3n2)c1` gave NPC1 promoter act 1µM, ELG1 repair inh inconclusive, ELG1 genotoxic inconclusive, FLuc modulator 1.9µM, SMN2 splice up 7.9µM and Rab9 prom act 1.6µM.
Screening CCOC(=O)/C(C#N)=C/c1cc(C)n(-c2ccccc2)c1C returned NPC1 promoter act 3.2µM, ELG1 repair inh inconclusive, ELG1 genotoxic 0.65µM, FLuc modulator 0.54µM, SMN2 splice up inactive and Rab9 prom act 0.56µM.
Screening Cc1cccc(N2CCN(C(=O)c3csc4ccccc34)CC2C)c1 (centres undefined) returned NPC1 promoter act inactive, ELG1 repair inh inconclusive, ELG1 genotoxic inactive, FLuc modulator inactive, SMN2 splice up inactive and Rab9 prom act inactive.
`CCCC1S/C(=N/N=C/c2ccc(OC)cc2)N(Cc2ccccc2)C1=O` (centres undefined) gave NPC1 promoter act inactive, ELG1 repair inh inactive, ELG1 genotoxic inactive, FLuc modulator inactive, SMN2 splice up inactive and Rab9 prom act inactive.
Cc1ccc(-n2c(C)cc(/C=C3\NC(=O)NC3=O)c2C)c(C)c1 was read as NPC1 promoter act inactive, ELG1 repair inh inactive, ELG1 genotoxic inactive, FLuc modulator 8.49µM, SMN2 splice up inactive and Rab9 prom act inactive.
Screening CC(C)(C)c1ccc(/C=N/Nc2ccc(C(=O)O)cc2)cc1 returned NPC1 promoter act inactive, ELG1 repair inh inconclusive, ELG1 genotoxic inconclusive, FLuc modulator 0.19µM, SMN2 splice up inactive[1.84 µM] and Rab9 prom act inactive.
`COc1ccc(-c2nc3ncccn3c2Br)cc1` gave NPC1 promoter act inconclusive, ELG1 repair inh inconclusive, ELG1 genotoxic inconclusive, FLuc modulator 15µM and Rab9 prom act 2.5µM.
`Cc1ccccc1NC(=O)CCCSc1nc2ccccc2s1` gave NPC1 promoter act inactive, ELG1 repair inh inactive, ELG1 genotoxic inactive, FLuc modulator inconclusive, SMN2 splice up inactive and Rab9 prom act inactive.
For Cc1ccc(S(=O)(=O)N2CCN(C(=O)c3ccccc3OCc3c(C)noc3C)CC2)cc1 the results were NPC1 promoter act inactive, ELG1 repair inh inactive, ELG1 genotoxic inactive, FLuc modulator inactive and Rab9 prom act inactive.
CCOc1ccccc1NS(=O)(=O)c1csc(C(N)=O)c1 was read as NPC1 promoter act inactive, ELG1 repair inh inactive, ELG1 genotoxic inactive, FLuc modulator inactive and Rab9 prom act inactive.
C=CCn1c(O)c(N=NC(=O)OCC)c2ccccc21 was read as NPC1 promoter act inactive, ELG1 repair inh inactive, ELG1 genotoxic inactive, FLuc modulator inactive, SMN2 splice up inactive and Rab9 prom act inactive.
CC(Sc1nncn1C)C(=O)Nc1nnc(C(C)C)s1 (centres undefined) was read as NPC1 promoter act inactive, ELG1 repair inh inactive, ELG1 genotoxic inactive, FLuc modulator inactive, SMN2 splice up inactive and Rab9 prom act inactive.
`Cc1cccc2nc(CSc3nc4ccccc4o3)cn12` gave NPC1 promoter act inactive, ELG1 repair inh inconclusive, ELG1 genotoxic inactive, FLuc modulator 15.1µM, SMN2 splice up inactive and Rab9 prom act inactive.
Cc1ccc(S(=O)(=O)NCCc2cn3ccsc3n2)c(C)c1 was read as FLuc modulator inactive.
`COC(=O)c1ccc2nc(NC(=O)C3CCCCC3)sc2c1` gave NPC1 promoter act 0.891µM, ELG1 repair inh inconclusive, ELG1 genotoxic inconclusive, FLuc modulator inconclusive and Rab9 prom act 0.316µM.
For CCCOc1ccc(C(=O)Nc2ccc(S(=O)(=O)Nc3onc(C)c3C)cc2)cc1 the results were NPC1 promoter act inactive, ELG1 repair inh inconclusive, ELG1 genotoxic inactive, FLuc modulator 8.5µM, SMN2 splice up inactive and Rab9 prom act inactive.
